# Inconclusive results are not listed. The source made the active and inactive calls. How the source made its calls: active means hit-call score of the fitted dose curve at least 0.9, where 1 is the maximum; inconclusive means response in the unintended direction; inactive means score below 0.9.
# Columns and labels:
# [1] = biological target: human Peripheral-type Benzodiazepine Receptor (PBR), TSPO (gene 706) (UniProt P30536); test: NVS_MP_hPBR: NovaScreen (NVS) Membrane Protein Assay for human Peripheral-type Benzodiazepine Receptor (PBR) (AID 2283331);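 further: hits reduce radioligand binding relative to DMSO baseline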
# Outline: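 Cell-free binding to human colonic membrane preparations measured by filter-based scintillation counting after 1 h. Compounds first run at 25 uM in duplicate, then concentration series for actives; signal loss against DMSO baseline.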
# [2] = biological target: Sodium channel protein type 1 subunit alpha (Rattus norvegicus) (UniProt P04774); test: NVS_IC_rNaCh_site2: NovaScreen (NVS) Ion Channel Assay for rat Sodium Channel, Site 2 (NaCh) (AID 2283322);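 further: hit means loss of radioligand binding signal relative to DMSO so AC50 marks displacement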
# Outline: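 Initial duplicate single-point testing at 25 uM, followed by concentration-response runs for actives. Binding of radioligand to rat forebrain membranes quantified after 1 h via filter-based radiodetection.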
# Adra2b (gene 24174) = Adra2b (gene 24174) (UniProt P19328); test: NVS_GPCR_rmAdra2B: NovaScreen (NVS) G Protein-Coupled Receptor Assay for hybird cells Adrenergic, Alpha 2B Receptor (Adra2B) (AID 2283306)
# Outline: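 Compounds screened first at 25 uM in duplicate, with actives followed up in concentration-response; specific radioligand displacement from hybrid neuroglioma/blastoma cell membrane preparations measured by filter scintillation counting after 1 h, normalized to DMSO.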
# [3] = biological target: rat Opioid Receptor, Non-selective Sodium (Na+) Binding, Oprm1 (gene 25601) (UniProt P33535); test: NVS_GPCR_rOpiate_NonSelectiveNa: NovaScreen (NVS) G Protein-Coupled Receptor Assay for rat Opioid Receptor, Non-selective Sodium (Na+) Binding (AID 2283311)
# Outline: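 Filtration radioligand binding on rat forebrain membrane preparations, read 1.5 h after dosing. Single-concentration 25 µM primary screen in duplicate, followed by singleton concentration series to 50 µM max for actives; DMSO baseline.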
# [4] = biological target: rat Opioid Receptor, Non-selective Binding, Oprm1 (gene 25601) (UniProt P33535); test: NVS_GPCR_rOpiate_NonSelective: NovaScreen (NVS) G Protein-Coupled Receptor Assay for rat Opioid Receptor, Non-selective Binding (AID 2283318)
# Outline: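 Filter-based radioligand displacement using rat forebrain membrane preparations, measured 1.5 h post-dosing. Single-concentration duplicate screen at 25 uM, follow-up in concentration series; activity taken as signal loss relative to DMSO.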
# [5] = biological target: bovine Gamma-Aminobutyric Acid Type A Receptor BDZ, alpha 5 site (GABARa5), GABRA5 (gene 523515) (UniProt Q08E50); test: NVS_LGIC_bGABARa5: NovaScreen (NVS) Ligand-Gated Ion Channel Assay for bovine Gamma-Aminobutyric Acid Type A Receptor BDZ, alpha 5 site (GABARa5) (AID 2283323)
# Outline: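 Tested first in duplicate at a single 25 uM, with hits re-run in concentration series to a 50 uM maximum. Bovine hippocampal membranes; specific radioligand displacement measured by filter scintillation counting 1 hr post-dose.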
# [6] = biological target: rat Glutamate, AMPA Site (AMPA), Gria1 (gene 50592) (UniProt P19490); test: NVS_LGIC_rAMPA: NovaScreen (NVS) Ligand-Gated Ion Channel Assay for rat Glutamate, AMPA Site (AMPA) (AID 2283324)
# Outline: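 Screening at 25 uM in duplicate preceded concentration series reaching 50 uM for qualifying compounds. Radioligand displacement on rat forebrain membranes, 1 h, filter-based scintillation readout; reduced binding relative to DMSO.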
# [7] = biological target: human Serotonin, 5-Hydroxytryptamine Receptor 3 (5HT3), HTR3A (gene 3359) (UniProt P46098); test: NVS_LGIC_h5HT3: NovaScreen (NVS) Ligand-Gated Ion Channel Assay for human Serotonin, 5-Hydroxytryptamine Receptor 3 (5HT3) (AID 2283325)
# Outline: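 Initially tested at 25 uM in duplicate, then up to 50 uM in concentration-response for actives, compounds competed with a radioligand for HEK293-derived human 5-HT3 receptor. Bound counts were measured by filtration and scintillation at 1 h; loss of signal versus DMSO.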
# [8] = biological target: rat Neurokinin-1 Receptor (NK1), Tacr1 (gene 24807) (UniProt P14600); test: NVS_GPCR_rNK1: NovaScreen (NVS) G Protein-Coupled Receptor Assay for rat Neurokinin-1 Receptor (NK1) (AID 2283309)
# Outline: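 Competitive radioligand binding to NK1 in rat submaxillary membranes, 1 h incubation, filtration and scintillation read-out. Compounds first screened at 25 uM in duplicate, then concentration-response for actives; signal loss relative to DMSO.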
# [9] = biological target: rat Glutamate Metabotropic Receptor 5 (MGluR5), Grm5 (gene 24418) (UniProt P31424); test: NVS_GPCR_rmMGluR5: NovaScreen (NVS) G Protein-Coupled Receptor Assay for rat Glutamate Metabotropic Receptor 5 (MGluR5) (AID 2283307)
# Outline: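 Compounds first screened in duplicate at 25 uM, then in concentration series up to 50 uM if over threshold. Radioligand displacement on rat whole-brain membranes, filtration and scintillation counting after 1.5 h; binding loss relative to DMSO.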
# [10] = biological target: rat Neurokinin-3 Receptor (NK3), Tacr3 (gene 24808) (UniProt P16177); test: NVS_GPCR_rNK3: NovaScreen (NVS) G Protein-Coupled Receptor Assay for rat Neurokinin-3 Receptor (NK3) (AID 2283310)
# Outline: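 Filter-based radioligand displacement on rat cortex membrane preparations, read by scintillation 2 h post-dose. Chemicals first tested in duplicate at 25 uM; actives followed up in concentration series with a 50 uM maximum.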
# [11] = biological target: rat Neonicotinoid receptor (NNR), Chrna7 (gene 25302) (UniProt Q05941); test: NVS_LGIC_rNNR_BungSens: NovaScreen (NVS) Ligand-Gated Ion Channel Assay for rat Neonicotinoid receptor (NNR) (AID 2283315)
# Outline: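 Rat cortical membrane preparation incubated 2.5 h with tritiated or iodinated radioligand and test chemical. Bound radioactivity was filtered and counted by scintillation, and displacement was analysed against DMSO.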
# [12] = biological target: rat Vasopressin 1 Receptor (V1), Avpr1a (gene 25107) (UniProt P30560); test: NVS_GPCR_rV1: NovaScreen (NVS) G Protein-Coupled Receptor Assay for rat Vasopressin 1 Receptor (V1) (AID 2283316)
# Outline: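 Concentration-response up to 50 uM for chemicals passing a threshold such as 30% inhibition in an initial duplicate 25 uM screen. Displacement of radioligand from rat liver membranes measured after 1.5 h by filtration and scintillation.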
# Chain of rat Neurokinin-1 Receptor (NK1), Tacr1 (gene 24807) (P14600 whole entry, looked up): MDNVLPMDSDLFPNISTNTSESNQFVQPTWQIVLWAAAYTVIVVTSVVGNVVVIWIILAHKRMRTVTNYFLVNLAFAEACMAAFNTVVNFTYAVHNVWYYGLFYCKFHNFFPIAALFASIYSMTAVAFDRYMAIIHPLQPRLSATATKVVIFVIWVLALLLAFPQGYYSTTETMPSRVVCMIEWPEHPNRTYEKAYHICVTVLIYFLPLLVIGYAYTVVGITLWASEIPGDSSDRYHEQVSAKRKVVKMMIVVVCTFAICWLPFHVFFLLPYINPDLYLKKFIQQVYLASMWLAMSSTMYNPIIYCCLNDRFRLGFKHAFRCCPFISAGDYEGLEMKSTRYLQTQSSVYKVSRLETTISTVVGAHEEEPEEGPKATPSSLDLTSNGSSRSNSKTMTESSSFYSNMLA
# Chain of human Peripheral-type Benzodiazepine Receptor (PBR), TSPO (gene 706) (P30536 whole entry, looked up): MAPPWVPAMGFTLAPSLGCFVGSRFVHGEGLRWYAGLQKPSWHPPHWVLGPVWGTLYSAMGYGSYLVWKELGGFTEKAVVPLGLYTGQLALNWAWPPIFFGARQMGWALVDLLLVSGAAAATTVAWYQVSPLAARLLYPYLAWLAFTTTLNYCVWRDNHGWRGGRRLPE
# Chain of rat Glutamate Metabotropic Receptor 5 (MGluR5), Grm5 (gene 24418) (P31424 whole entry, looked up): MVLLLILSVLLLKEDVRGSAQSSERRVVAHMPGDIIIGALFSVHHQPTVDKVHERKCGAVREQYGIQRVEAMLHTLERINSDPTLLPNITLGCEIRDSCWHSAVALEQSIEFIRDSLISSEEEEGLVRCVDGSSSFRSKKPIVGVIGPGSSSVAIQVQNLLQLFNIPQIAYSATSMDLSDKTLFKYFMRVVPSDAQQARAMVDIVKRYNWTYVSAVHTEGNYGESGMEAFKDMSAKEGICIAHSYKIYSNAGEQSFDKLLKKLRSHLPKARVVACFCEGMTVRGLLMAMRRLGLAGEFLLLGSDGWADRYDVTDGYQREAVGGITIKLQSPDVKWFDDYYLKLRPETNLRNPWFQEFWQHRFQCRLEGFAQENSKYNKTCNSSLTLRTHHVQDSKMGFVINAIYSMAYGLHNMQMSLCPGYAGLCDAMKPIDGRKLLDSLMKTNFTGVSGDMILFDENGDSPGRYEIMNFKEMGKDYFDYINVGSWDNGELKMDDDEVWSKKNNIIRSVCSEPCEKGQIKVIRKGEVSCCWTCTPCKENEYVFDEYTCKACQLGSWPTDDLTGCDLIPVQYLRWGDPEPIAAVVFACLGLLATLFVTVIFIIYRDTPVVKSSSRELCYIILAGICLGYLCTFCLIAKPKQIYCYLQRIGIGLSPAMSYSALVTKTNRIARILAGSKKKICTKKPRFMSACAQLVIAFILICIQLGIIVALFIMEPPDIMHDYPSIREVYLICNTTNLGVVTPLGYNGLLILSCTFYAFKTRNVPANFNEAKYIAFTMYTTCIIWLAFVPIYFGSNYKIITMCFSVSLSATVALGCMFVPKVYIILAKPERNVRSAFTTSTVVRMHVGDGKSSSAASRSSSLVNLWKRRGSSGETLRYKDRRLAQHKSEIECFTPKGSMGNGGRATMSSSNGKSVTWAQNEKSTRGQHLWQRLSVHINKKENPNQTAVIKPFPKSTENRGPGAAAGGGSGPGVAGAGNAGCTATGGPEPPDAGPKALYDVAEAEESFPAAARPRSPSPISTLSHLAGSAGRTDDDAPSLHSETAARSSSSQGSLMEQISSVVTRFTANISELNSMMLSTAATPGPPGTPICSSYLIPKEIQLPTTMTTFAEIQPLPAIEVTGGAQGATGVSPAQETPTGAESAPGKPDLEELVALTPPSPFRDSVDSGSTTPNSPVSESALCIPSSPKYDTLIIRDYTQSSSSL
# Chain of rat Opioid Receptor, Non-selective Sodium (Na+) Binding, Oprm1 (gene 25601) (P33535 whole entry, looked up): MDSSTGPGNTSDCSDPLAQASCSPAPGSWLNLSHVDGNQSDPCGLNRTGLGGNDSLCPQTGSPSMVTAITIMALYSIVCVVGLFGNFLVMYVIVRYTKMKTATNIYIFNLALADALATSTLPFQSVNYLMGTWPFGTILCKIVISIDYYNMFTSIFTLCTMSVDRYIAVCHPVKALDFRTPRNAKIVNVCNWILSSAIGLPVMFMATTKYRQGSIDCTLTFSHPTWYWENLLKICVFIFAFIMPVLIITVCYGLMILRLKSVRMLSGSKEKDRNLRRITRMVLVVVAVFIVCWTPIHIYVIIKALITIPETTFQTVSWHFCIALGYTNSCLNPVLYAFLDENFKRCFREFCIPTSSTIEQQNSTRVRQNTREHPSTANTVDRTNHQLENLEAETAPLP
# Chain of rat Opioid Receptor, Non-selective Binding, Oprm1 (gene 25601) (P33535 whole entry, looked up): as above
# Chain of Adra2b (gene 24174) (P19328 whole entry, looked up): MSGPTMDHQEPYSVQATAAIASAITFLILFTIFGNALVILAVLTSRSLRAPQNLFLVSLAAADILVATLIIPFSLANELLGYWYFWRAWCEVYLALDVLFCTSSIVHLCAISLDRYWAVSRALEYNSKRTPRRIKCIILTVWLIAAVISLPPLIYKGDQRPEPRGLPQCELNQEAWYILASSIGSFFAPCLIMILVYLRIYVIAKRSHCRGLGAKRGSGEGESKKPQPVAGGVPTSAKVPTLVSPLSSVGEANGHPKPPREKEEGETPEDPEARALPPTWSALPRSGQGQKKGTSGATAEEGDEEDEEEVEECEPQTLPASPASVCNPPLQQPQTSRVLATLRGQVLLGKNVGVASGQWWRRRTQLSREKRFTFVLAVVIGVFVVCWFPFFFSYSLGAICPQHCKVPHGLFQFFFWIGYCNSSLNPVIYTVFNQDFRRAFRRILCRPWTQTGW
# Chain of bovine Gamma-Aminobutyric Acid Type A Receptor BDZ, alpha 5 site (GABARa5), GABRA5 (gene 523515) (Q08E50 whole entry, looked up): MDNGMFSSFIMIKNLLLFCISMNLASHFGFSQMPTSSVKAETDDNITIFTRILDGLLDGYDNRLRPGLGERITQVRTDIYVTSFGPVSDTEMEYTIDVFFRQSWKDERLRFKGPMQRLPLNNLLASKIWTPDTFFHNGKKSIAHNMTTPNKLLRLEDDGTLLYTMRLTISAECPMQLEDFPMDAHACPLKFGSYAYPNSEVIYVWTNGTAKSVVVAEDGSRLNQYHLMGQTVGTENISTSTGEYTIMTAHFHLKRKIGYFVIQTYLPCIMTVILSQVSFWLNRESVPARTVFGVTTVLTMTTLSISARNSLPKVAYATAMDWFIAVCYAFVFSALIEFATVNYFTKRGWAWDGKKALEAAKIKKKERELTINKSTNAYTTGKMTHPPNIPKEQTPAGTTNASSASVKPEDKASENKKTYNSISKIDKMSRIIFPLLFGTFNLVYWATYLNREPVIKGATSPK
# Chain of human Serotonin, 5-Hydroxytryptamine Receptor 3 (5HT3), HTR3A (gene 3359) (P46098 whole entry, looked up): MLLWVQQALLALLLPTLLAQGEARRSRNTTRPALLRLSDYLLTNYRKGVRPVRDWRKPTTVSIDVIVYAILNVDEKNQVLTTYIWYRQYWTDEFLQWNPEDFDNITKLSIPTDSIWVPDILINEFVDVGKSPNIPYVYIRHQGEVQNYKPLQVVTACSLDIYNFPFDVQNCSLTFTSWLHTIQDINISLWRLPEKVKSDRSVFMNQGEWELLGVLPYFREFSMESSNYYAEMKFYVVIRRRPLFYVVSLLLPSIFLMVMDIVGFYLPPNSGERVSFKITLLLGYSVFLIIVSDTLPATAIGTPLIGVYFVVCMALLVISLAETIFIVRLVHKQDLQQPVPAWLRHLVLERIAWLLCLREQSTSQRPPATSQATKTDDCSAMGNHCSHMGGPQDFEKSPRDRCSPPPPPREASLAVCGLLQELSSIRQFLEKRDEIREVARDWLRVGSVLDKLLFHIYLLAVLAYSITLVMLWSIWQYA
# Chain of rat Vasopressin 1 Receptor (V1), Avpr1a (gene 25107) (P30560 whole entry, looked up): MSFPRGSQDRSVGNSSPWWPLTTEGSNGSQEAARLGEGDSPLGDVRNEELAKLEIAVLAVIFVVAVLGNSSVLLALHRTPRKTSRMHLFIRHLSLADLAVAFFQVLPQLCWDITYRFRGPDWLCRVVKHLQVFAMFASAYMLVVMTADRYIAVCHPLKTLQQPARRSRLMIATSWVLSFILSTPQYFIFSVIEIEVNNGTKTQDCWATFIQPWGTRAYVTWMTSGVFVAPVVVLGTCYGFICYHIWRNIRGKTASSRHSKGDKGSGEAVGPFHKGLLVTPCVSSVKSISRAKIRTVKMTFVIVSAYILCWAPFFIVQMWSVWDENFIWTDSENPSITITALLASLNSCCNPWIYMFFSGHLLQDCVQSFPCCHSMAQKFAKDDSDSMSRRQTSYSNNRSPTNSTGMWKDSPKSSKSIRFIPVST
# Chain of rat Neonicotinoid receptor (NNR), Chrna7 (gene 25302) (Q05941 whole entry, looked up): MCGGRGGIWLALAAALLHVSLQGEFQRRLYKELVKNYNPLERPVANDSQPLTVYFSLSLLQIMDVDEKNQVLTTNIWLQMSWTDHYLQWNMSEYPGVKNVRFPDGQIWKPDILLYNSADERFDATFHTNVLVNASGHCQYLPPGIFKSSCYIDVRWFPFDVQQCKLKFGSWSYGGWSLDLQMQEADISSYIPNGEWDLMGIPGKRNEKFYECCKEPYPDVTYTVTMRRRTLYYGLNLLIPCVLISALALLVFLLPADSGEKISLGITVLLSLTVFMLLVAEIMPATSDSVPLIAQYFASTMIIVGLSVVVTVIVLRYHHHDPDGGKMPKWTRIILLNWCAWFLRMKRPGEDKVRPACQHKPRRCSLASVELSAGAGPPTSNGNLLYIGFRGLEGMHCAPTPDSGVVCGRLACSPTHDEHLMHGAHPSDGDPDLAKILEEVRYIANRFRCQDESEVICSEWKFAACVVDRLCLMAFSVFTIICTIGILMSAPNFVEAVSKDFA
smiles,measurement,setting,value
CC1=C(/C=C/C(C)=C/C=C/C(C)=C/C(=O)O)C(C)(C)CCC1,AC50,[1],18.1 µM (active)
CCCOC(=O)c1ccc(O)cc1,AC50,[2],31.2 µM (active)
same,outcome,[1],inactive
CCCCCCCC(=O)O,outcome,Adra2b (gene 24174),inactive
same,outcome,[3],inactive
same,outcome,[4],inactive
same,outcome,[5],inactive
same,outcome,[6],inactive
same,outcome,[7],inactive
CCC(=C(c1ccc(O)cc1)c1ccc(OCCN(C)C)cc1)c1ccccc1,outcome,[8],inactive
same,AC50,[2],4.03 µM (active)
same,outcome,[1],inactive
CCCCCCCCCCCCCC[N+](C)(C)C,AC50,[2],8.44 µM (active)
CC(C)CCCCCCOC(=O)CCCCC(=O)OCCCCCCC(C)C,outcome,[9],inactive
same,outcome,[8],inactive
CC#C[C@]1(O)CC[C@H]2[C@@H]3CCC4=CC(=O)CCC4=C3[C@@H](c3ccc(N(C)C)cc3)C[C@@]21C,AC50,Adra2b (gene 24174),6.9 µM (active)
same,outcome,[9],inactive
same,outcome,[8],inactive
same,outcome,[10],inactive
same,AC50,[3],2.59 µM (active)
same,outcome,[11],inactive
same,outcome,[12],inactive
same,AC50,[4],0.404 µM (active)
same,AC50,[2],6.71 µM (active)
